High-throughput results as filed in PubChem.
LMP1 NFkB inh: reduces LMP1-driven NF-kappaB luciferase signal | LMP1-induced NF-kappaB luciferase reporter cells, luminescence | inhibition, % at 12.5 µM | hit rate 0.69% among 350,000; in the data active = inhibition above about 41%; inconclusive = no clear call, values can overlap the other calls;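 also: 0% = neutral control wells and 100% = reference inhibitor control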
Peg3 prom inh-1: inhibitors of Peg3 promoter. HeLa PEG-Prom luciferase reporter, luminescence, overnight. inhibition, % at 20 µM. hit rate 1.7% among 360,000;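 active = inhibition of at least 50% at 20 µM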
KKLEB tox: counter-screen for CF NF-kB inhibitors: cytotoxicity; KKLEB CF airway cells viability, ATPlite luminescence, overnight; stronger effect = lower value; cells stimulated with P. aeruginosa culture filtrate; hit rate 0.36% among 360,000; activity change (cytotoxicity), % at 5 µM;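 active = corrected activity change at or below -50% at 5 µM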
MITF TRPM1 inh: reduces MITF-dependent TRPM1 promoter luciferase signal; SK-MEL-5 TRPM1 promoter luciferase, 24 h; inhibition, % at 12.5 µM; hit rate 0.83% among 330,000; AID 488899;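 active = mean inhibition across replicates of 60% or more, whatever share of single replicates reaches that level; inconclusive = some that reach 60%, reason not given; inactive = mean inhibition across replicates below 60%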
HIF-2a block: HIF-2a inhibition | hit rate 0.72% among 360,000 | inhibition, % at 18.8 µM | 786-0 RCC cells HIF-2a reporter, luciferase luminescence, overnight;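 active = inhibition of the luminescence signal of 40% or more relative to plate controls, in a single-dose primary screen at 18.75 µM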
CF NFkB inh: cystic fibrosis NF-kB activation inhibition | KKLEB NF-kB-GFP reporter, PAF-induced, GFP fluorescence overnight | inhibition, % at 5 µM | hit rate 0.86% among 360,000;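 active = at least 50% inhibition at 5 µM, scaled per plate between neutral and stimulator controls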;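 also: PAF is a Pseudomonas aeruginosa culture filtrate used as stimulus; plate controls were PAF-stimulated DMSO wells for no effect and unstimulated DMSO wells for full effect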
Peg3 prom inh-2: confirmation of Peg3 promoter inhibitors. inhibition, % at 20 µM. HeLa PEG-Prom luciferase reporter, luminescence, overnight. hit rate 84% among 1,300. shares compounds with Peg3 prom inh-1;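 active = at 20 µM dose, 40% or more inhibition averaged across four replicates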
CF NFkB inh conf: confirmation of cystic fibrosis induced NF-kB inhibitors | shares compounds with CF NFkB inh | KKLEB CF airway cells, PAF-induced NF-kB-GFP fluorescence, overnight | hit rate 64% among 1,300 | inhibition, % at 5 µM | AID 602472; in the data active = inhibition above about 40%;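 also: stimulus PAF is a Pseudomonas aeruginosa filtrate and not platelet activating factor; plate controls were DMSO wells with stimulus for no effect and unstimulated DMSO wells for full effect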
Mdm2-MdmX confirm: confirmation of inhibitors of human Mdm2/MdmX interaction, set 2 | inhibition, % at 8 µM | SaOS-2 split-luciferase Mdm2/MdmX complementation, luminescence | shares compounds with HIF-2a block | hit rate 99% among 740;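 active = mean inhibition of the luminescence signal across two replicates at or above 26 percent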
HIF-2a conf: HIF-2a inhibition, single concentration confirmation. shares compounds with HIF-2a block. 786-0 RCC cells, HIF-2a luciferase reporter luminescence, overnight. inhibition, % at 18.8 µM. hit rate 56% among 1,800. AID 651580;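 active = mean inhibition across four replicates of at least 40 percent at the single tested concentration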
HIF-1a cs: counter-screen for HIF-2a inhibitors: HIF-1a inhibition in MiaPaCa-2 cells | shares compounds with HIF-2a block | MiaPaCa-2 HIF-1a luciferase reporter, desferoxamine, overnight | inhibition, % at 18.8 µM | hit rate 72% among 1,800;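 active = mean inhibition of the reporter signal across four replicates at the single tested dose of 50% or more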
Active calls of the source: *; u = inconclusive; x = no result given. An excerpt weighted towards active compounds, which were near 3% of everything screened.

SMILES | LMP1 NFkB inh | Peg3 prom inh-1 | KKLEB tox | MITF TRPM1 inh | HIF-2a block | CF NFkB inh | Peg3 prom inh-2 | others
CCCn1c(C)cc(C(=O)CN2C(=O)c3ccccc3S2(=O)=O)c1C | 82* | 89* | 6 | x | 91* | -1 | 87* | HIF-2a conf=95*;HIF-1a cs=95*
Cc1cnc(NC(=O)c2ccc3c(c2)OCCO3)s1 | 79* | 87* | -58* | 82* | 77* | 11 | 81* | HIF-2a conf=90*;HIF-1a cs=80*
Cn1c(=NC(=O)c2ccco2)sc2ccccc21 | -22 | -167 | -6 | 13 | -184 | -9 | x
CCCN(CC(=O)Nc1ccccc1C)C(=O)CCl | 72* | 64* | -12 | 63* | 39 | 12 | 46* | Mdm2-MdmX confirm=95*
Nc1cc2c3c(cccc3c1)C(=O)N(CCN1CCCC1)C2=O | -13 | 107* | -2 | 90* | 54* | -113 | 95* | HIF-2a conf=19;HIF-1a cs=102*
CCCc1nc(NCCO)c(C#N)c2c1CCCC2 | x | 9 | 6 | x | 8 | 6 | x
O=C(CCl)N1c2ccccc2OCC1c1ccccc1 (configuration not stated) | 1 | 47 | -3 | 8 | 2 | -8 | x
CCOC(=O)c1sc(NNC(=O)c2ccc(C)cc2)nc1C | 0 | -14 | 2 | -15 | -2 | 0 | x
Cc1nc2cc(-c3ccccc3)sc2c(=O)n1N | 74* | 90* | -6 | 90* | 75* | -12 | 79* | HIF-2a conf=88*;HIF-1a cs=77*
COC(=O)N1C(=O)[C@](c2ccccc2)(C(C)C)N1C(=O)OC | 8 | 24 | -2 | 13 | 32 | 36 | x
CN1CCN(C(=O)CCCN2C(=O)/C(=C/c3ccccc3)SC2=S)CC1 | -16 | 25 | -6 | -8 | 28 | 11 | x
O=C1CCCCC1Nc1ccc2ccccc2c1 (configuration not stated) | -1 | -140 | -6 | -16 | -173 | 16 | x
COc1ccc(-c2ccc(CN3C(CC(C)C)C(=O)N(Cc4cn(CCC5OCCO5)nn4)CCS3(=O)=O)cc2)cc1OC (configuration not stated) | -1 | -6 | -2 | x | 20 | 26 | x
O=C(NCCc1ccccc1F)c1ccc2c(c1)OCCO2 | 85* | 106* | -26 | 88* | 91* | 2 | 93* | Mdm2-MdmX confirm=96*;HIF-2a conf=96*;HIF-1a cs=101*
COc1ccc(NC(=S)Nc2ccc3c(c2)c(=O)n(C)n3-c2ccccc2)cc1 | x | -48 | 14 | x | -47 | 5 | x
CC(=O)c1cccc(-c2csc3ncnc(Sc4nnnn4C)c23)c1 | x | 87* | -5 | x | 49* | 71* | 85* | CF NFkB inh conf=28;HIF-2a conf=44*;HIF-1a cs=99*
Cn1cc(CNCc2ccc(OC(F)(F)F)cc2)c(-c2ccc3c(c2)OCCO3)n1 | 10 | -88 | -4 | -17 | 5 | 3 | x
Cc1ccc2c(c1)[nH]c1c(N3CCN(Cc4ccccc4)CC3)ncnc12 | 22 | 29 | -15 | 17 | -6 | -14 | x
CCCCN(CC)C(=O)CSc1nc2n[nH]c(C)c2c(=N)n1-c1cccc(C)c1 | -2 | 53* | -4 | 1 | 43* | -6 | 43* | HIF-2a conf=10;HIF-1a cs=61*
COc1ccc(C(=O)CN2C(=O)c3ccccc3S2(=O)=O)cc1 | x | 98* | -5 | x | 88* | 8 | 84* | HIF-2a conf=92*;HIF-1a cs=92*
Cc1ccc(C(=O)Nc2ncc([N+](=O)[O-])s2)cc1 | 68* | 76* | -6 | 63* | 53* | 31 | 56* | HIF-2a conf=80*;HIF-1a cs=93*
CCCCc1nc(Cl)c(C#N)c2c1CSC(C)(C)C2 | 7 | 4 | -17 | -8 | 22 | 16 | x
Cc1ccc2nc(-c3cc(-c4ccccc4)no3)cn2c1 | 37 | 11 | -6 | 31 | -32 | -4 | x
O=C(Nc1ccc(N2CCOCC2)cc1)c1cnsn1 | 77* | 101* | -8 | 79* | 75* | 4 | 74* | HIF-2a conf=88*;HIF-1a cs=84*
C[n+]1c(-c2ccccc2)cc2c(=Cc3ccccc3)c3ccccc3n21 | 30 | 103* | -29 | 98* | 61* | 46 | 96* | HIF-2a conf=93*;HIF-1a cs=104*
SMILES | LMP1 NFkB inh | Peg3 prom inh-1 | KKLEB tox | MITF TRPM1 inh | HIF-2a block | CF NFkB inh | Peg3 prom inh-2 | others
COC(=O)Cc1[nH]n(-c2nc3ccccc3s2)c(=O)c1C(C)=Nc1ccc(C)cc1 | 82* | 91* | 8 | 97* | 87* | 4 | 94* | HIF-2a conf=92*;HIF-1a cs=102*
O=C(N/N=C/c1ccc(N2CCOCC2)cc1)c1ccncc1 | -1 | 6 | -4 | -8 | -5 | -6 | x
Cc1nc2ccc(-c3nc4ccccc4o3)cc2[nH]1 | -6 | -308 | 2 | -94 | -287 | -36 | x
NC(=O)c1nsc(C(=O)N(c2ccccc2F)C(C(=O)NCc2ccc(F)cc2)c2ccc(O)cc2)c1N (configuration not stated) | -4 | 58* | -34 | 6 | 19 | 94* | 60* | CF NFkB inh conf=108*
N#CC1=C(N)Oc2cc(O)c(C=Nc3ccccc3)cc2C1c1ccccc1 (configuration not stated) | 10 | -12 | 16 | 51 | 31 | 41 | x
COC(=O)[C@@H](NCc1ccc(B(O)O)cc1)C(C)C | 0 | 12 | 20 | -2 | 4 | -10 | x
N#Cc1c(N)nc(SCc2ccncc2)c(C#N)c1-c1cccs1 | 21 | 54* | -4 | 8 | 45* | 4 | 70* | HIF-2a conf=29;HIF-1a cs=61*
Cc1c(C(=O)N(C)C)sc(NC(=O)c2cccc([N+](=O)[O-])c2)c1C#N | -5 | -65 | -12 | -25 | -99 | 14 | x
CCn1c(NC(=O)c2ccc(F)cc2)c2ccccc2nc1=O | -2 | 20 | -1 | -1 | 27 | 0 | x
CC[C@@H](C)[C@H](NC(=O)Cc1c(C)c2cc3c(C)c(C)oc3c(C)c2oc1=O)C(=O)O | -4 | 4 | 0 | 4 | 8 | 8 | x
CC(C)(C)C(=O)Nc1ccc(NC(=O)c2ccco2)nc1 | 81* | 108* | -31 | 92* | 90* | -3 | 92* | Mdm2-MdmX confirm=98*;HIF-2a conf=96*;HIF-1a cs=96*
Cn1nnnc1Sc1ncnc2scc(-c3ccc4c(c3)OCO4)c12 | 10 | 75* | -22 | 29 | 63* | 48 | 77* | HIF-2a conf=40;HIF-1a cs=78*
CC(=O)c1c(NCCc2ccccc2)nc(=S)n(-c2ccccc2)c1C | 2 | 101* | 13 | 6 | 92* | -16 | 99* | HIF-2a conf=-11;HIF-1a cs=20
